# Methyltransferases: Primary Screen for Target Class Profiling of Small Molecule Inhibitors of Methyltransferases; purified enzyme, MTase-Glo SAH luminescence; hits give low values; calls only at 40 µM; 25,000 tested, 3.9% active; call rule not given here
#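 Each enzyme was reacted with SAM and its substrate, with compounds tested once at 40 uM; SAH formed was read by MTase-Glo luminescence.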
# MTase-Glo counter: counter-screen for methyltransferase inhibitors: coupling enzymes without methyltransferase. shares compounds with Methyltransferases. MTase-Glo coupled enzymes, SAH conversion luminescence, no MTase. Potency, µM (series often up to 57.3 µM), actives largely listed as inhibitors. 180 tested, 6% active; active = well fitted inhibition curve with a large enough effect; inconclusive = small, poorly fitted or top-dose-only effect
# A number is an active result; 0 = inactive; ? = inconclusive; + = active, no number. The sample as a whole holds a higher share of hits than the screen did.
SMILES,Methyltransferases,others
C[C@@H](O)[C@H]1C(=O)N2C(C(=O)O)=C(SCCN=CN)C[C@H]12,0,
CN(C)c1nc2c(c(N3C[C@@H](CN4CCCC4)[C@@H](CO)C3)n1)CCCC2,+,MTase-Glo counter=14µM
O=C(/C=C/c1ccc(O)cc1)OCC1=CC2OC(=O)C3=CO[C@@H](O[C@@H]4O[C@H](CO)[C@@H](O)[C@H](O)[C@H]4O)[C@H]1[C@@H]32 (stereo partly drawn),0,
CC(=O)NC1CCN(Cc2cn(-c3ccc(C)cc3)nc2-c2cccc(C)c2)C1 (stereo not drawn),0,
Cn1nccc1-c1cc2c(cn1)CN(Cc1ccncc1)CCN2,+,MTase-Glo counter=0
CCN1C(=O)c2cc(C(=O)Nc3cccc(F)c3)nn2CC1(C)C(=O)NC1CCCC1 (stereo not drawn),0,
CC1=C[C@@H](CN(CC2CC2)CC2CC2)[C@H](C(C)C)C[C@H]1Cc1nc2ccncc2[nH]1,+,MTase-Glo counter=35µM
CCC(C)(O)C(O)C(=O)OCc1ccc(O[C@@H]2O[C@H](CO)[C@@H](O)[C@H](O)[C@H]2O)c(OC)c1 (stereo partly drawn),0,
O=C(c1ccc2ncccc2c1)N1CCC(c2nc(CCOCC3CCOCC3)no2)C1 (stereo not drawn),0,
CNC(=O)NCCc1ncc(C)n1C1CCCCCCC1,+,MTase-Glo counter=0
CCOC(=O)c1cc2n(n1)CC(C)(C(=O)NC1CCCCC1)N(c1ccc(NC(C)=O)cc1)C2=O (stereo not drawn),0,
C=C1C[C@]23C[C@H]1CC[C@H]2[C@@]12C=C[C@H](O)[C@@](C)(C(=O)O1)[C@H]2[C@@H]3C(=O)O,0,
COc1ccc(OCc2cc(C(=O)NC(CO)C(C)C)no2)c2ccccc12 (stereo not drawn),+,MTase-Glo counter=0
Cc1ccc(-c2n[nH]n3c2nc(=O)c2ccc(C(=O)NCCc4ccccc4)cc23)cc1,0,
COc1cc(N2CCOCC2)ccc1NC(=O)c1csc(-c2cccnc2)n1,0,
C=C1C(=O)O[C@@H]2[C@H]1CC(=O)[C@H](C)[C@@](O)(C(=O)/C=C/C)[C@H]2OC(=O)C(C)CC (stereo partly drawn),0,
CC(C)n1c(=O)c2ccc(C(=O)NC3CCCC3)cc2n2c(=O)n(CC(=O)c3cccc(Cl)c3)nc12,0,
O=c1[nH]c2ccc(S(=O)(=O)Nc3ccc(N4CCOCC4)cc3)cc2[nH]1,0,
CC(C)OCCCn1c(=O)c2ccc(Cl)cc2n2c(SCc3cccc(F)c3)nnc12,0,
Cc1cccc(CN2C(=O)c3cc4ccccc4n3CC2(C)C(=O)NCc2ccccc2)c1 (stereo not drawn),0,
COc1cccc(-c2ccc(C(=O)N3CCC(NC(=O)c4ccc(C(F)(F)F)cc4)CC3)cc2)c1,0,
COc1ccc(-c2[nH]nc3ncc(C(=O)N4CCC(c5ccccc5)CC4)nc23)c(C)c1,+,MTase-Glo counter=0
CCCN1C(=O)c2c(C(=O)Nc3ccccc3Cl)ncn2CC1(C)C(=O)NCc1ccc(C)cc1 (stereo not drawn),0,
Cc1ccc(S(=O)(=O)c2nnn3c2nc(N2CCN(C)CC2)c2cc(Cl)ccc23)cc1C,0,
Cc1ccc(Cl)cc1NC(=O)N1CCn2cccc2C1Cc1ccccc1 (stereo not drawn),0,
SMILES,Methyltransferases,others
CC1(C)[C@H]2CC=C(CN3CCC(CCC(=O)N4CCN(c5ccccc5)CC4)CC3)[C@@H]1C2,0,
C=CCn1c(=O)c2ccc(C(=O)NC(C)C)cc2n2c(=O)n(CC(=O)Nc3ccccc3CC)nc12,0,
CCNc1nc2c(s1)C(c1cccc(F)c1)CC(=O)N2 (stereo not drawn),+,MTase-Glo counter=?
Cn1c(COc2cccc(CN3CCCC3)c2Cl)nnc1C1CC(N)C1 (stereo not drawn),+,MTase-Glo counter=0
COC(=O)c1ncn2c1C(=O)N(CCc1ccc(Cl)cc1)C(C)(C(=O)NC1CCCCCC1)C2 (stereo not drawn),0,
COc1ccc2cc3n(c2c1)CC(C)(C(=O)NC1CCCC1)N(Cc1ccccc1F)C3=O (stereo not drawn),0,
CN1CCCC2(C1)CN(C)c1ccc(C(=O)NCC3CCCCC3)cc12 (stereo not drawn),+,MTase-Glo counter=0
Cc1ccc(C)c(N2C(=O)c3cc4sccc4n3CC2(C)C(=O)NC2CCCCC2)c1 (stereo not drawn),0,
C[C@@H]1CC[C@H]2C(C)(C)[C@H](O)[C@H](O)C[C@]2(C)[C@@]12Cc1c(O)cc3c(c1O2)CNC3=O,0,
COc1ccccc1CNC(=O)c1ccc2c(=O)nc3c(-c4cccc(C)c4)n[nH]n3c2c1,0,
CC(O)(CC(=O)O)CC(=O)O[C@@H]1[C@@H](O)[C@H](OCCc2ccccc2)O[C@H](CO)[C@H]1O (stereo partly drawn),0,
COc1cccc(CN2C(=O)c3cc4ccccc4n3CC2(C)C(=O)NC2CCCCC2)c1 (stereo not drawn),0,
COC(=O)COc1ccc2c(-c3ccccc3)cc(=O)oc2c1C,0,
O=C(O)CCc1cc2ccoc2cc1O[C@@H]1O[C@H](CO)[C@@H](O)[C@H](O)[C@H]1O,0,
CN(C)CC1(O)CCC2(CCN(C(=O)c3cccn3C)CC2)CC1,+,MTase-Glo counter=5.4µM
CCC(C)NC(=O)c1ccc2c(=O)n(C)c3nnc(SCC(=O)Nc4ccc(C)c(F)c4)n3c2c1 (stereo not drawn),0,
Cc1ccc(CSc2nnc3n(C)c(=O)c4ccc(C(=O)NC5CCCC5)cc4n23)cc1,0,
CSCCC(NS(=O)(=O)c1ccc2c(c1)oc(=O)n2C)C(=O)N1CCC(Cc2ccccc2)CC1 (stereo not drawn),0,

# Compound activity deposited in PubChem BioAssay by National Center for Advancing Translational Sciences (NCATS).
